Source: PubChem BioAssay AID1159580 (chemical genetic matrix, 2015)
“And” between values parts separate entries of the source, which are not always exact repeats. Equal entries are not always repeated. In all, about 5,500 compounds went through this assay and about 2,000 (36%) were called active. About 18% were inconclusive and are not listed. Rule as the data show it: active = normalized growth mostly below about 0.91 (no sharp cut-off); inconclusive = no clear call, values can overlap the other calls; inactive = mostly above about 0.92. This is one part of the list.

Assay: chemical genetic growth profiling, strain panel (AID 1159580);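 also: tested at 20 µM; growth read once vehicle control cultures reached saturation at 30 °C; 1 = growth at the plate median or of vehicle wells; lower values mean less growth of the strain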
Conditions: S. cerevisiae deletion strains, growth OD

Measured: normalized growth

CN(C)C(=S)SSC(=S)N(C)C
inactive: locus YDL185W, strain tfp1, stronger effect = lower value 0.967
active: locus YAL013W, strain DEP1, stronger effect = lower value 0.0581 | locus YAL021C, strain ccr4, stronger effect = lower value 0.0666 | locus YAL026C, strain drs2, stronger effect = lower value 0.0601 | locus YAL030W, strain snc1, stronger effect = lower value 0.0553 | locus YBL061C, strain skt5, stronger effect = lower value 0.0618 | locus YBR009C, strain hhf1, stronger effect = lower value 0.0687 | locus YBR021W, strain FUR4, stronger effect = lower value 0.0817 | locus YBR023C, strain chs3, stronger effect = lower value 0.061 | locus YBR171W, strain sec66, stronger effect = lower value 0.074 | locus YBR229C, strain ROT2, stronger effect = lower value 0.048 | locus YBR231C, strain swc5, stronger effect = lower value 0.0647 | locus YBR279W, strain paf1, stronger effect = lower value 0.0589 | locus YCL011C, strain gbp2, stronger effect = lower value 0.0557 | locus YCL016C, strain dcc1, stronger effect = lower value 0.0628 | locus YCL029C, strain bik1, stronger effect = lower value 0.0606 | locus YCL061C, strain MRC1, stronger effect = lower value 0.0642 | locus YCL069W, strain vba3, stronger effect = lower value 0.0641 | locus YCR088W, strain abp1, stronger effect = lower value 0.0578 | locus YDL005C, strain med2, stronger effect = lower value 0.0735 | locus YDL035C, strain GPR1, stronger effect = lower value 0.0496 | locus YDL040C, strain nat1, stronger effect = lower value 0.0566 | locus YDL074C, strain BRE1, stronger effect = lower value 0.08 | locus YDL101C, strain DUN1, stronger effect = lower value 0.0541 | locus YDL134C, strain PPH21, stronger effect = lower value 0.048 | locus YDL192W, strain arf1, stronger effect = lower value 0.0606 | locus YDR001C, strain nth1, stronger effect = lower value 0.0555 | locus YDR069C, strain doa4, stronger effect = lower value 0.0622 | locus YDR101C, strain arx1, stronger effect = lower value 0.0568 | locus YDR137W, strain rgp1, stronger effect = lower value 0.0857 | locus YDR150W, strain NUM1, stronger effect = lower value 0.0561 | locus YDR159W, strain sac3, stronger effect = lower value 0.0951 | locus YDR162C, strain NBP2, stronger effect = lower value 0.0528 | locus YDR195W, strain ref2 0.147 | locus YDR297W, strain sur2, stronger effect = lower value 0.0586 | locus YDR318W, strain mcm21, stronger effect = lower value 0.0615 | locus YDR334W, strain swr1, stronger effect = lower value 0.0607 | locus YDR335W, strain msn5, stronger effect = lower value 0.0573 | locus YDR388W, stronger effect = lower value 0.0573 | locus YDR392W, strain spt3, stronger effect = lower value 0.0953 | locus YDR502C, strain sam2, stronger effect = lower value 0.0603 | locus YEL003W, strain gim4, stronger effect = lower value 0.0529 | locus YEL037C, strain rad23, stronger effect = lower value 0.0561 | locus YEL061C, strain CIN8 (second series), stronger effect = lower value 0.06 | locus YEL061C, strain CIN8, stronger effect = lower value 0.0482 | locus YER015W, strain faa2, stronger effect = lower value 0.0644 | locus YER016W, strain bim1, stronger effect = lower value 0.0587 | locus YER110C, stronger effect = lower value 0.0744 | locus YER111C, strain swi4, stronger effect = lower value 0.0843 | locus YER155C, strain BEM2 (second series), stronger effect = lower value 0.0839 | locus YER155C, strain BEM2, stronger effect = lower value 0.0634 | locus YER167W, strain BCK2, stronger effect = lower value 0.0494 | locus YFR010W, strain ubp6, stronger effect = lower value 0.067 | locus YGL078C, strain dbp3, stronger effect = lower value 0.0559 | locus YGL086W, strain mad1, stronger effect = lower value 0.0545 | locus YGL167C, strain pmr1, stronger effect = lower value 0.0722 | locus YGL173C, strain kem1, stronger effect = lower value 0.0644 | locus YGL227W, strain vid30, stronger effect = lower value 0.0589 | locus YGL240W, strain doc1, stronger effect = lower value 0.0761 | locus YGL248W, strain PDE1, stronger effect = lower value 0.0464 | locus YGL253W, strain hxk2, stronger effect = lower value 0.0521 | locus YGR078C, strain PAC10, stronger effect = lower value 0.0501 | locus YGR135W, strain pre9, stronger effect = lower value 0.0684 | locus YGR229C, strain SMI1, stronger effect = lower value 0.0575 | locus YGR252W, strain gcn5, stronger effect = lower value 0.158 | locus YHR013C, strain ard1, stronger effect = lower value 0.107 | locus YHR027C, strain rpn1, stronger effect = lower value 0.0609 | locus YHR030C, strain SLT2, stronger effect = lower value 0.0503 and 0.115 | locus YHR079C, strain IRE1 (second series), stronger effect = lower value 0.0559 | locus YHR079C, strain IRE1, stronger effect = lower value 0.109 | locus YHR094C, strain hxt1, stronger effect = lower value 0.0581 | locus YHR129C, strain ARP1, stronger effect = lower value 0.0536 | locus YHR142W, strain chs7, stronger effect = lower value 0.0711 | locus YHR200W, strain rpn10, stronger effect = lower value 0.0592 | locus YIL066C, strain RNR3, stronger effect = lower value 0.0523 | locus YIL073C, strain SPO22, stronger effect = lower value 0.0945 | locus YIL125W, strain kgd1, stronger effect = lower value 0.0556 | locus YIR030C, strain dcg1, stronger effect = lower value 0.0579 | locus YJL092W, strain hpr5, stronger effect = lower value 0.0561 | locus YJL095W, strain BCK1 (second series), stronger effect = lower value 0.057 | locus YJL095W, strain BCK1, stronger effect = lower value 0.049 and 0.102 | locus YJL115W, strain asf1, stronger effect = lower value 0.0685 | locus YJL129C, strain trk1, stronger effect = lower value 0.0884 | locus YJL134W, strain LCB3, stronger effect = lower value 0.0489 | locus YJL154C, strain vps35, stronger effect = lower value 0.0623 | locus YJL164C, strain tpk1, stronger effect = lower value 0.0632 | locus YJL166W, strain qcr8, stronger effect = lower value 0.0627 | locus YJL168C, strain set2, stronger effect = lower value 0.0598 | locus YJL187C, strain SWE1 (second series), stronger effect = lower value 0.0476 | locus YJL187C, strain SWE1, stronger effect = lower value 0.0566 | locus YJR043C, strain POL32, stronger effect = lower value 0.0614 | locus YJR066W, strain TOR1, stronger effect = lower value 0.00175
